Screening results as filed in PubChem BioAssay.
A selection: hits, their analogues and other compounds. The true share with any hit is near 10%.
HEK cytotox – HEK 293 cell cytotoxicity; HEK 293 viability, ATP luminescence (CellTiter-Glo), 48-72 h; Potency, µM (top dose mostly 115 µM), without a hit: at the highest dose activity change, negative = cytotoxicity, actives largely listed as inhibitors; 94,000 compounds, 6.6% hits; note: % is set by controls: 0 for no effect and ±100 for the full control effect; nearly all actives have a fitted effect of over 60% in size
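HEK 293 seeded at 250 cells/well receive compound via pintool. After 48 or 72 hr at 37 degree Celsius, 5% CO2 and 95% humidity, CellTiter-Glo is dispensed and luminescence read following 10 min at room temperature.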
GPT2 inh – blocks human glutamate pyruvate transaminase 2. Recombinant GPT2, coupled pyruvate oxidase/HRP Amplex Red fluorescence. Q8TD30. 100,000 compounds, 0.25% hits. Potency, µM (doses to about 57.7 µM), inactives show at the top dose activity change, negative = inhibition, actives largely listed as inhibitors; note: % is set by controls: 0 for no effect and ±100 for the full control effect; nearly all actives have a fitted effect of over 60% in size
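Fluorescence of coupled pyruvate oxidase/HRP/Amplex Red system (50uM Amplex, 30 min, dark) reports pyruvate formed by GPT2. Enzyme reaction: 10ng/uL GPT2, 2mM L-alanine, 250uM a-KG, 30 min room temperature, pH 7.5; 50uM AOA control.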
FLuc inh – blocks purified firefly luciferase enzyme activity. P08659. purified P. pyralis luciferase, luminescence, biochemical. Potency, µM (highest dose often 115 µM), actives largely listed as inhibitors. 76,000 compounds, 2.5% hits; note: % is set by controls: 0 for no effect and ±100 for the full control effect; nearly all actives have a fitted effect of over 65% in size
Target sequence (P08659 whole entry, looked up): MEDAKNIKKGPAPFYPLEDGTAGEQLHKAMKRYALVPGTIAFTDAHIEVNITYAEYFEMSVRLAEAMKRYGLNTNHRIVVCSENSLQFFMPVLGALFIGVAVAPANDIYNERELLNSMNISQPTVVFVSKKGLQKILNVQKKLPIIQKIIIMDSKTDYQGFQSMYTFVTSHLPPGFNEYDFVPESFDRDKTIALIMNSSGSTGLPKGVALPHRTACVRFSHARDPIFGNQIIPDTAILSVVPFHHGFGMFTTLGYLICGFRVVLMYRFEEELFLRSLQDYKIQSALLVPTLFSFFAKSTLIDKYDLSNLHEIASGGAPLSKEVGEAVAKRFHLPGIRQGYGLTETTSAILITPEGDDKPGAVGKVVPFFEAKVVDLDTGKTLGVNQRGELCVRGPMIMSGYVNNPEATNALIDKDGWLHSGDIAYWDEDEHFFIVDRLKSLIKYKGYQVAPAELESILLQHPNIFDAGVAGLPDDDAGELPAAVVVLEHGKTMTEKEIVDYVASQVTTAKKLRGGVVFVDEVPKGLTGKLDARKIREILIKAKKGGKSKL
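Cell-free enzyme assay, 10nM P. pyralis luciferase, luciferin and ATP each at 10uM. Inhibition profiled over a 6-point titration, read as luminescence.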
NPR1 antag – blocks ANP-stimulated signaling of human Npr1 receptor. P16066. Potency, µM (doses to about 46.3 µM), for the others: top-dose activity change, negative = inhibition, hits mostly inhibitors. 76,000 compounds, 1.6% hits. HEK293 hNpr1 GloSensor cGMP, ANP-stimulated luminescence; calls by dose curve; note: % is set by controls: 0 for no effect and ±100 for the full control effect; nearly all actives have a fitted effect of over 60% in size
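HEK293 cells stably expressing human Npr1 and cGMP GloSensor pGS-40F, loaded 2 h with 2% GloSensor reagent, given compound 30 min at room temperature. Luminescence read before and 20 min after 0.1 nM hNppA.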
3T3 cytotox – NIH 3T3 cell cytotoxicity; NIH 3T3 viability, CellTiter-Glo ATP luminescence, 48-72 h; Potency, µM (series often up to 96.7 µM), without a hit: at the top dose activity change, negative = cytotoxicity, hits mostly inhibitors; 94,000 compounds, 4.3% hits; note: % is set by controls: 0 for no effect and ±100 for the full control effect; nearly all actives have a fitted effect of over 55% in size
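NIH 3T3 cells at 400 cells/well received 23 nL of compound by pintool and were incubated 48 or 72 h at 37 °C. Viability was read as ATP-coupled CellTiter-Glo luminescence.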
NPR1 antag cnf – confirmation of human Npr1 natriuretic peptide receptor antagonists; HEK293 hNpr1 cGMP GloSensor luminescence, ANP-stimulated; Potency, µM (top dose mostly 57.6 µM), for inactives: at the top dose activity change, negative = inhibition, usual class: inhibitors; 1,400 compounds, 76% hits; shares compounds with NPR1 antag; AID 1347044; calls by dose curve; note: nearly all actives have a fitted effect of over 70% in size
Npr2 selectivity – hNpr2 antagonism, selectivity versus Npr1; shares compounds with NPR1 antag; HEK293 hNpr2 GloSensor cGMP luminescence, CNP-stimulated; Potency, µM (series often up to 57.6 µM), for the others: at the top dose activity change, negative = inhibition, actives largely listed as inhibitors; 1,400 compounds, 67% hits; AID 1347046; calls by dose curve; note: nearly all actives have a fitted effect of over 70% in size
FLuc counter – counter-screen for Npr1 antagonists: firefly luciferase inhibitors; shares compounds with NPR1 antag; purified FLuc enzyme, luminescence, Km substrate; Potency, µM (highest dose often 57.6 µM), without a hit: at the highest dose activity change, negative = inhibition, hits mostly inhibitors; AID 1347047; 1,400 compounds, 0.7% hits; note: 0% is about no effect
GloSensor ctrl – control cell line activity, Npr1 antagonist counter-screen | AID 1347051 | HEK293 GloSensor cGMP, SNP-stimulated, luminescence | shares compounds with NPR1 antag | 1,400 compounds, 69% hits | Potency, µM (series often up to 57.6 µM), inactives show at the top dose activity change, negative = inhibition, hits mostly inhibitors; calls by dose curve; note: % is set by controls: 0 for no effect and ±100 for the full control effect; nearly all actives have a fitted effect of over 70% in size
An asterisk follows results filed as active; i = inactive; ? = inconclusive; nt = no result given; [ ] = dose if it differs, or a comment. Unless noted, calls come from the whole dose curve; as a rule, active = well fitted curve in the direction sought with a large enough effect; inconclusive = small, poorly fitted or top-dose-only effect, or another doubt; inactive = no such curve, though single readings can be large; an effect the other way counts as inactive or inconclusive. Potency is the fitted concentration of half-maximal effect.

SMILES	HEK cytotox	GPT2 inh	FLuc inh	NPR1 antag	3T3 cytotox	NPR1 antag cnf	Npr2 selectivity	FLuc counter	GloSensor ctrl
Cc1ccc(NC(=O)N2[C@H]3CC[C@@H]2c2cncnc2C3)cc1F	i	i	i	-2%	-7%	nt	nt	nt	nt
Cc1ccsc1C(=O)N1[C@H]2CC[C@@H]1c1cnc(-c3ccc(F)cc3)nc1C2	?	i	i	5.6µM*	?	7.7µM*	7.7µM*	1%	6.1µM*
O=C(C1CCC1)N1[C@H]2CC[C@@H]1c1cnc(-c3ccc(F)cc3)nc1C2	?	i	i	18µM*	-43%	19µM*	19µM*	1%	15µM*
COc1cc2c(cc1OCc1ccccc1)NC(=O)C21CCN(c2ccccn2)CC1	?	i	i	?	-21%[138 µM]	?	?	-3%[86.2 µM]	?
CC[C@H]1CN2CC[C@H]1C[C@@H]2CN(Cc1cccs1)Cc1cccs1	45µM*	-4%[88.5 µM]	i	?	45µM*	?	?	3%[86.2 µM]	4%[86.2 µM]
CCOC(=O)[C@H]1CN(C(=O)OCc2ccccc2)[C@]2(C)C(=O)N(C)c3ccccc3[C@H]12	?	-3%[27.3 µM]	nt	nt	-20%[46.1 µM]	nt	nt	nt	nt
CCn1nccc1C(=O)N1[C@H]2CC[C@@H]1c1cnc(-c3ccc(F)cc3)nc1C2	?	i	i	6.3µM*	?	11µM*	12µM*	2%	11µM*
O=C(C1CCCCC1)N1[C@H]2CC[C@@H]1c1cnc(-c3ccc(F)cc3)nc1C2	-34%	-14%	i	6.3µM*	-30%	9.7µM*	11µM*	5%	9.7µM*
COc1ccc(-c2cc([C@H]3CN4CC[C@H]3C[C@@H]4CNS(=O)(=O)c3ccccc3)n(C)n2)cc1OC	?	i	i	-2%	?	nt	nt	nt	nt
O=C(CC1CCCC1)N1[C@H]2CC[C@@H]1c1cnc(-c3ccccc3)nc1C2	?	-1%	i	5.6µM*	-27%	11µM*	12µM*	2%	11µM*
Cc1cccc(OCC(=O)N2[C@H]3CC[C@@H]2c2cnc(-c4ccc(F)cc4)nc2C3)c1	?	i	i	?	?	?	?	4%	?
CN1Cc2ccccc2-n2ccnc2C12CCN(C(=O)C1(c3ccccc3)CC1)CC2	?	-3%	i	?	-5%	?	?	-1%	14%
CN1CCC2(CC1)CNCc1ccccc1O2	-34%	i	i	-11%	-21%	nt	nt	nt	nt
O=C(C1CCCC1)N1[C@H]2CC[C@@H]1c1cnc(-c3ccc(F)cc3)nc1C2	16µM*	i	i	10µM*	-11%	8.6µM*	12µM*	-1%	8.6µM*
Cc1ccc(C(=O)NC[C@H]2C[C@@H]3CCN2C[C@@H]3c2cc(-c3ccccc3Br)nc(C)n2)cc1	?	i	i	-5%	?	nt	nt	nt	nt
CC(C)CC(=O)N1[C@H]2CC[C@@H]1c1cnc(-c3ccc(F)cc3)nc1C2	20µM*	-4%	i	13µM*	?	24µM*	24µM*	3%	19µM*
CCC(CC)c1cc([C@H]2CN3CC[C@H]2C[C@@H]3CNC(=O)CSCC(=O)O)nc(-c2ccncc2)n1	?	i	i	1%	?	nt	nt	nt	nt
